FLuc modulator: qHTS profiling assay for firefly luciferase inhibitor/activator using purifed enzyme and Km concentrations of substrates (counterscreen for miR-21 project). Luciferin 4-monooxygenase (Photinus pyralis), P08659. Potency, µM (doses to about 57.5 µM), for the others: top-dose activity change, negative = inhibition, usual class: inhibitors. hit rate 6.9% among 360,000. purified FLuc, Km substrates, luminescence inhibition;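 note: plate controls were vehicle for no effect and reference inhibitor for full effect; nearly all actives have a fitted effect of over 55% in size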
Target sequence (P08659 whole entry, looked up): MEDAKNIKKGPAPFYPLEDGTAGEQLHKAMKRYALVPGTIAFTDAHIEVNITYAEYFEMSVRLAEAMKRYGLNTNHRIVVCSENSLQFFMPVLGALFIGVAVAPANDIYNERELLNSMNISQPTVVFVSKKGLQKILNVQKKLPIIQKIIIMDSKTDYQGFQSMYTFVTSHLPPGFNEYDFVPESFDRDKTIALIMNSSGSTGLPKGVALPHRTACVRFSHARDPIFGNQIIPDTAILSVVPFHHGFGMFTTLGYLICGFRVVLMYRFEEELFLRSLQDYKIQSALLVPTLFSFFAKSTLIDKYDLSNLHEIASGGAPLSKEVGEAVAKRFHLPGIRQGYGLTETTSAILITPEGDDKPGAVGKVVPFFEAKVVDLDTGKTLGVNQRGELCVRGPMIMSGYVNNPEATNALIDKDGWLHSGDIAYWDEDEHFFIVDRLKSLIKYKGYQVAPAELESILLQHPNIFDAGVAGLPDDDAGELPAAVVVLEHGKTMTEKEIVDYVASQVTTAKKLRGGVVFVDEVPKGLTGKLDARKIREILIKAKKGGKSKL
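Biochemical qHTS of compounds, final roughly 60 µM downward over six points, against 10 nM purified firefly luciferase using Km concentrations of substrates (10 uM D-luciferin, 10 uM ATP) in Tris acetate pH 7.5 buffer; luminescence output.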
KinaseGlo FLuc: Counterscreen for Luciferase (Kinase-Glo TM) Inhibition | Kinase-Glo luciferase, ATP luminescence, 8 min | Potency, µM (titrated, usually from 38.3 µM), for inactives: top-dose activity change, negative = inhibition, usual class: inhibitors | hit rate 0.28% among 200,000 | AID 1379, 2008; note: % is set by controls: 0 for no effect and ±100 for the full control effect; nearly all actives have a fitted effect of over 60% in size
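Compound is pinned into ATP-containing buffer (10 uM ATP, imidazole pH 7.2, 7 mM MgCl2). Kinase-Glo luciferase reagent is then added. Light output is recorded following an 8-min room-temperature incubation.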
ELG1 genotox: qHTS screen for small molecules that induce genotoxicity in human embryonic kidney (HEK293T) cells expressing luciferase-tagged ELG1 | HEK293T ELG1-luciferase reporter, luminescence, 16 h | Potency, µM (titrated, usually from 46 µM), for inactives: at the highest dose activity change, positive = activation, most hits filed as activators | hit rate 1.3% among 330,000 | AID 504466, 2011; note: % of control where 0% means no effect; nearly all actives have a fitted effect of over 60% in size
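Reporter readout depends on ELG1 protein level, which increases with genetic stress. After 16 hr compound exposure at 37 °C, luciferase activity was quantified using ONE-Glo.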
Rab9 prom act: qHTS Assay for Rab9 Promoter Activators | AID 485297, 2010 | Huh7 Rab9 promoter-luciferase reporter, luminescence, 24 h | Potency, µM (series often up to 9.22 µM), without a hit: top-dose activation, negative = inhibition, most hits filed as activators | hit rate 2.8% among 320,000; note: % of control where 0% means no effect; nearly all actives have a fitted effect of over 60% in size
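Cells were plated at 1500 per well in reduced-serum medium with 10% FBS and left 2 h. Compound in DMSO was then added for 24 h at 37 °C. Reporter signal was read by luminescence after 10 min with luciferase detection reagent.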
NPC1 promoter act: qHTS Assay for NPC1 Promoter Activators; Huh7 NPC1 promoter luciferase reporter, 24 h; Potency, µM (highest dose often 9.22 µM), for inactives: at the top dose activation, usual class: activators; hit rate 2.4% among 320,000; AID 485313, 2010; note: % of control where 0% means no effect; nearly all actives have a fitted effect of over 60% in size
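Huh7 cells stably carrying NPC1 promoter–luciferase, plated in Opti-MEM with 10% FBS for 2 h, were exposed to compound in DMSO for 24 h at 37 °C; luciferase reagent was added for 10 min and luminescence read.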
SMN2 splice enh: qHTS Assay for Enhancers of SMN2 Splice Variant Expression. HEK293 SMN2-luciferase splicing reporter, luminescence, 30-36 h. hit rate 2.8% among 210,000. Potency, µM (titrated, usually from 46.1 µM), for the others: at the highest dose activity change, positive = activation, actives largely listed as activators. AID 1458, 2008; note: % of control where 0% means no effect; nearly all actives have a fitted effect of over 55% in size
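HEK293 cells carry an SMN2 minigene-luciferase reporter in which exon 7 inclusion puts luciferase in frame. Cells were seeded at 2000 cells/well, attached for 10-12 hours, then exposed to compounds for 30-36 hours at 37C before ONE-Glo luminescence.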
An asterisk follows results filed as active; ? = inconclusive; . = not tested or not shown; [ ] = remark or other dose. In the library only some 7.5% were active in any assay of this set; here they are far more common. Calls come from the whole dose curve; as a rule, active = well fitted curve in the direction sought with a large enough effect; inconclusive = small, poorly fitted or top-dose-only effect, or another doubt; inactive = no such curve, though single readings can be large; an effect the other way counts as inactive or inconclusive. Potency is the fitted concentration of half-maximal effect.

SMILES | FLuc modulator | KinaseGlo FLuc | ELG1 genotox | Rab9 prom act | NPC1 promoter act | SMN2 splice enh
O=C(c1ccco1)N1CCN(c2ncnc3c(-c4ccc(Cl)cc4)nsc23)CC1 | 6µM* | . | ? | 9% | 1% | .
Nc1[nH]nc2nc(NCc3ccccc3)c3c(c12)CCN(Cc1ccccc1)C3 | 4% | 0% | 2% | 3% | 2% | 25µM*
O=C(Cn1nnc(-c2ccc(N3CCOCC3)cc2)n1)OC1CCCCC1 | 12µM* | -5% | -3% | 3% | -6% | -26%
COc1ccccc1C(=O)NNC(=O)c1cccc(F)c1 | 15µM* | ? | ? | ? | ? | 3.2µM*
Cc1cc(/C=C(\C#N)C(=O)N2CCOCC2)c(C)n1C1CCCC1 | 1.1µM* | . | 1.6µM* | 0.32µM* | 0.5µM* | .
O=S(=O)(c1ccccc1)n1ccc(-c2cnc(-c3ccccc3)s2)n1 | 15µM* | -7% | ? | ? | ? | 46%
O=C(Nc1cccn2ncnc12)c1ccc(Cl)cc1 | -14% | . | -5% | 18% | 24% | .
Nn1c(SCc2c(F)cccc2F)nnc1-c1ccccn1 | 13µM* | . | 16µM* | 3.2µM* | 2µM* | .
COc1cccc(-c2nnc(Nc3nc4c(F)cccc4s3)o2)c1 | 4.8µM* | -2% | 11% | 3.2µM* | 2.8µM* | 11µM*
COc1ccc(/C=C/C(=O)OC(C)C(=O)c2ccccc2)cc1OC (stereo not drawn) | -16% | . | 12% | -3% | 0% | .
Cc1ccc(-c2nc(N/N=C/c3cccnc3)c3ccccc3n2)cc1 | 0.12µM* | 7.9µM* | ? | 3.5µM* | ? | ?
O=C(c1ccco1)N1CCN(c2ncnc3c2oc2ccccc23)CC1 | 24µM* | -2% | ? | 2% | -2% | 4%
Cc1ccn2cc(CC(=O)O)nc2c1 | 3% | 1% | 1% | 3% | -4% | .
CCOc1ccc(CC(=O)NNC(=O)/C=C/C(=O)O)cc1 | 2% | . | 1% | -2% | -4% | .
CCC(=O)C1CCCN(C(=O)CCc2nnc(-c3ccc(C(C)=O)s3)o2)C1 (stereo not drawn) | 11µM* | . | ? | ? | ? | .
Cc1cc(C)cc(CC2CC(=O)N(c3nc(C)cc(C)n3)C2=O)c1 (stereo not drawn) | 21µM* | -3% | 15% | ? | 29% | -1%
Cc1ccc(Sc2nnc(-c3ccccc3)cc2C#N)cc1 | 9% | -3% | -2% | -2% | -3% | -14%
N/C(=N\OC(=O)c1ccc(Cl)cc1Cl)c1cccnc1 | 1.2µM* | -12% | 2.6µM* | 1.6µM* | 1.4µM* | .
COc1c(O)cc2c(c1O)C(=O)CC(c1ccccc1)O2 (stereo not drawn) | 9.5µM* | . | ? | ? | ? | .
O=C(O)c1ccccc1NC(=O)C1CCCO1 (stereo not drawn) | -2% | 0% | . | . | . | -1%
C/C=C/C=C/C(=O)N1CC2(CC(c3cccc(NC(=O)CCCCC)c3)=NO2)C[C@H]1C(N)=O (stereo partly drawn) | -17% | . | -3% | -1% | -3% | .
Cc1ccc(-c2ccc(SCC(=O)NC3CCCC3)nn2)cc1 | ? | . | -2% | 11% | 13% | .
CC(=O)N(C)c1ccc(NC(=S)NC(=O)/C=C/c2ccco2)cc1 | ? | . | 1%[9.26 µM] | -1% | 1% | .
N#C/C(=C\c1cccc(O)c1)C(=O)Nc1ccc2c(c1)OCCO2 | 0.48µM* | . | 16% | 7% | 1% | .
CC1Nc2ccc(C(=O)NC3CCCCC3)cc2NC1=O (stereo not drawn) | 2% | . | 6% | 2% | -2% | .
SMILES | FLuc modulator | KinaseGlo FLuc | ELG1 genotox | Rab9 prom act | NPC1 promoter act | SMN2 splice enh
Cc1nnc(SCc2cnc(-c3ccc(C(C)C)cc3)s2)n1C | 0.3µM* | -2% | ? | 2µM* | 1.6µM* | ?
COc1ccc(/C=C/C(=O)c2ccccc2)cc1COc1ccc(F)cc1 | 9.5µM* | -2% | -2% | -5% | -2% | -19%
O=C(Cc1ccccc1[N+](=O)[O-])Nc1nccs1 | -12% | . | -3% | 4% | 0% | .
O=C1CCCC/C1=C\Nc1ccc(O)cc1 | ? | -12% | ? | 15% | 11% | ?
COc1ccc(OC)c(NC(=O)NCc2cccnc2)c1 | 5% | . | 0% | 3% | -3% | .
COc1cc2[nH]c(-c3cccc(F)c3)cc(=O)c2cc1OC | ? | 11% | 1% | -5% | -6% | 5%
CCCCN1CN=C(Nc2nc3ccccc3o2)NC1 | ? | -6% | ? | 3.5µM* | ? | 29%
CC(=O)Oc1ccc(-c2ccc(C(=O)O)cc2)cc1 | ? | 2% | 5% | -7% | -3% | 21%
CN(C)c1ccc(N=Cc2nc(-c3ccccc3)oc2OC(=O)c2ccccc2)cc1 | ? | -6% | ? | ? | ? | 11µM*
Cc1[nH]c2ccccc2c1/C=N/NC(N)=S | ? | . | 4% | -1% | 2% | .
COc1ccc(C2=NOC(CNC(N)=S)C2)cc1 (stereo not drawn) | 11µM* | -10% | 12% | 0.71µM* | 1µM* | 13µM*
CN(C)CCNc1ncnc2c1cnn2-c1ccc(Cl)cc1 | 7.6µM* | -1% | 21µM* | ? | 16% | 26%
COC(=O)c1ccc(NC(=O)Cn2nnc3ccccc32)cc1 | 4.3µM* | -2% | 16µM* | 2.8µM* | 3.5µM* | 13µM*
COc1ccccc1N/C(=N/S(=O)(=O)c1ccc(C)cc1)c1ccc(Cl)cc1 | -2% | 0% | -2% | 0% | 0% | -4%
Cc1ccccc1C(=O)Nc1ccccc1-c1nc(-c2ccccc2)no1 | -6% | . | . | . | . | .
O=C(Nc1nnc(C2CC2)s1)c1ccco1 | ? | -9% | ? | 3.2µM* | ? | 30%
CCc1ccc(-n2cccc2/C=C2/C(=N)N3C(=NC2=O)SN=C3S(C)(=O)=O)cc1 | 17µM* | 5% | 0% | 3% | -3% | -10%
COc1ccc(NC(=O)CCn2c(=O)c3cccn3c3cccnc32)c(OC)c1 | -2% | . | . | . | . | .
Cc1csc(NC(=O)c2cc(C)nc3ccccc23)n1 | -9% | -1% | -7% | -2% | -7% | -1%
O=C(Nc1nccs1)c1ccc(-c2ccc(Cl)cc2)o1 | 0.21µM* | -7% | ? | 1µM* | 1.4µM* | 11µM*
Cc1ccccc1OCC(=O)NC1=NCCS1 | 12µM* | -11% | 9.2µM* | 2.8µM* | 1.8µM* | 13µM*
CCCOc1ccc(C(=O)Nc2cccc(NC(=O)c3cccc(Cl)c3)c2)cc1 | 12µM* | . | . | . | . | 29%
Cc1ccc(/C=C/C(=O)NCCc2ccccc2)o1 | 17µM* | . | ? | ? | ? | .

Bioassay records (PubChem BioAssay)
